Our source for the outcome and Potency values is PubChem BioAssay (NCATS).

Records with an inconclusive call do not appear. Calls of active or inactive are those of the source. Unless noted, calls come from the whole dose curve; as a rule, active = well fitted curve in the direction sought with a large enough effect; inconclusive = small, poorly fitted or top-dose-only effect, or another doubt; inactive = no such curve, though single readings can be large; an effect the other way counts as inactive or inconclusive.

Experiment [1] can be described thus: qHTS for Inhibitors of Cell Surface uPA Generation: Validation Assay (AID 493164).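 Note: RAW 264.7 macrophage cells exposed to compound for 18 h.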 In a few lines:
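RAW 264.7, 4000 cells/well, o/n plating; cpd 7-pt 1:5 dilution 2.45 nM–38.3 uM final; 18 h, 37 C/5% CO2; ATP-Lite, 5 s luminescence exposure.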
Background: qHTS replaces the single test concentration by a dilution series.

Experiment [2] addresses phosphoglycerate mutase (Leishmania major) (UniProt Q4Q090). Briefly: qHTS Validation Assay to Find Inhibitors of Phosphoglycerate Mutase (AID 504548). Note: series mostly up to about 58 µM. Conditions: Potency: inhibition qHTS. The method in brief: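 Lm PGAM 1.25nM final; 100 mM TEA pH 7.6, 5 mM MgCl2, 0.01% Tween-20; 45 min RT; Kinase-GloPlus, 10 min; end-point luminescence. Enzyme-free wells as negative controls.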

For experiment [3], the target named is Ubiquitin carboxyl-terminal hydrolase 1 (Homo sapiens) (UniProt O94782). Briefly: Inhibitors of USP1/UAF1: Pilot qHTS (AID 504865). Note: nearly all actives have a fitted effect of over 35% in size. Note: potency is the fitted concentration of half-maximal effect. The method in brief:
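Deubiquitinase activity followed as kinetic rhodamine fluorescence release from 150 nM Ub-Rho. 1 nM USP1/UAF1 with compound, after 15 min room-temperature preincubation, in HEPES pH 7.8 buffer containing TCEP, EDTA, BSA and Tween-20.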

Experiment [4] is described as follows: qHTS for Inhibitors of ATXN expression: Validation of Cytotoxic Assay (AID 588349).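 Note: cells exposed to compound for 72 hr.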 Note: potency is the fitted concentration of half-maximal effect. In a few lines: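 HEK293, compound dose series, 72 hr / 37 degrees C; viability via CellTiter Glo (intracellular ATP).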
A short description of experiment [5]: qHTS for Inhibitors of ATXN expression: Validation (AID 588378). Note: nearly all actives have a fitted effect of over 75% in size. Note: potency is the fitted concentration of half-maximal effect. In a few lines: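 Luciferase luminescence (Bright-Glo) from an ATXN2-FFLuc HEK293 line after 24 h compound exposure at 37 °C, preceded by a CellTiter-Fluor fluorescence viability read. Serial dilutions of a reference ATXN2 inhibitor and a luciferase inhibitor served as controls.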
Experiment [6] deals with Phosphoglycerate kinase, glycosomal (Trypanosoma brucei brucei) (UniProt P07378). Briefly: qHTS Validation Assay to Find Inhibitors of Phosphoglycerate Kinase (AID 504547). Note: potency is the fitted concentration of half-maximal effect. The method in brief:
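Inhibition of the enzyme is judged by a Kinase-Glo Plus luminescent signal following a one-hour incubation at room temperature. Because 1,3-BPG is unstable, it is made in situ by GAPDH at 100nM final; no-PGK wells define the baseline.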

Experiment [7] concerns the target Peptidyl-prolyl cis-trans isomerase NIMA-interacting 1 (Homo sapiens) (UniProt Q13526). Briefly: qHTS Validation Assay to Find Inhibitors of Pin1 (AID 504536; active = well fitted inhibition curve with a large enough effect in the polarisation, with a control signal flat, not every such curve was filed as active; the % refers to the polarisation; note: potency is the fitted concentration of half-maximal effect). In a few lines: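 Fluorescence polarization competition: compounds (titration) displace HiFluor-488-labeled Pin1-1b peptide from Pin1 (0.3 uM final) in pH 7.5 HEPES buffer with DTT, 10 min at room temperature; %Activity normalized to no-enzyme wells, curves fitted.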

Experiment [8] concerns the target DNA dC->dU-editing enzyme APOBEC-3G (Homo sapiens) (UniProt Q9HC16). Briefly: qHTS for inhibitors of Vif-A3G interactions: Validation (AID 588379). The method in brief:
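HeLa cells stably expressing Vif and A3G-eYFP, 700 cells/well, incubated overnight at 37 deg C, then exposed to compound overnight at 37 deg C. Inhibition of Vif-mediated degradation read as increased yellow fluorescence (Ex 488/Em 500-530) by laser-scanning cytometry.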

The target of experiment [9] is Galactokinase (Homo sapiens) (UniProt P51570). As to the kind of experiment: qHTS Validation Assay for Inhibitors of Human Galactokinase (GALK) (AID 493189). The method in brief: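 Inhibition was measured as remaining ATP, detected by luciferase luminescence after a 1 h room-temperature reaction. Final conditions: 5 nM GALK, 100 uM galactose, 35 uM ATP, pH 8.0 HEPES buffer.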

Experiment [10] can be described thus: Validation screen for small molecules that induce DNA re-replication in SW480 colon adenocarcinoma cells (AID 504364). The method in brief:
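Cells are treated 48 hr with test compound, stained 40 min with Hoechst at 37 C, and scanned for nuclear fluorescence; compounds inducing re-replication increase nuclei with elevated intensity.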

Sequence of Ubiquitin carboxyl-terminal hydrolase 1 (Homo sapiens) (O94782 whole entry, looked up): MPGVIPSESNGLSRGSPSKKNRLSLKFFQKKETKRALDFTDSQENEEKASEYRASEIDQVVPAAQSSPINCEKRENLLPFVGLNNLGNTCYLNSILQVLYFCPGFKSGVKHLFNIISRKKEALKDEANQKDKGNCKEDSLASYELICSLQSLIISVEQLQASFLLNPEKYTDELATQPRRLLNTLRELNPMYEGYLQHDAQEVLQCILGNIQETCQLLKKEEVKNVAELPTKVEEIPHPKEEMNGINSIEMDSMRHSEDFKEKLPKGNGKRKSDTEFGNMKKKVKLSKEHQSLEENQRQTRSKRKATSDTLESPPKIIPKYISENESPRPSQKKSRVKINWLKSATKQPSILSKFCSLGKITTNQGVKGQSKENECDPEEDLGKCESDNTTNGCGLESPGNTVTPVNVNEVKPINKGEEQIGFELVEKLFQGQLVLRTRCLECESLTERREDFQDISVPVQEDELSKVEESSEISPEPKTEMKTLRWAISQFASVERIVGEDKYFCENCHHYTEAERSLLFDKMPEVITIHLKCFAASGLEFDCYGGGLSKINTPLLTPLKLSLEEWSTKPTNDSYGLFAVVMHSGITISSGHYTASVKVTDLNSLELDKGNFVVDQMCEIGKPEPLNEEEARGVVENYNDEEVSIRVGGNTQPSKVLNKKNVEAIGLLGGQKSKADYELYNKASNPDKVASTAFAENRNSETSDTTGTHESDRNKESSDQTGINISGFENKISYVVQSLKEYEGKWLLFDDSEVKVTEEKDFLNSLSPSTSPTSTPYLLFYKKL
Sequence of Phosphoglycerate kinase, glycosomal (Trypanosoma brucei brucei) (P07378 whole entry, looked up): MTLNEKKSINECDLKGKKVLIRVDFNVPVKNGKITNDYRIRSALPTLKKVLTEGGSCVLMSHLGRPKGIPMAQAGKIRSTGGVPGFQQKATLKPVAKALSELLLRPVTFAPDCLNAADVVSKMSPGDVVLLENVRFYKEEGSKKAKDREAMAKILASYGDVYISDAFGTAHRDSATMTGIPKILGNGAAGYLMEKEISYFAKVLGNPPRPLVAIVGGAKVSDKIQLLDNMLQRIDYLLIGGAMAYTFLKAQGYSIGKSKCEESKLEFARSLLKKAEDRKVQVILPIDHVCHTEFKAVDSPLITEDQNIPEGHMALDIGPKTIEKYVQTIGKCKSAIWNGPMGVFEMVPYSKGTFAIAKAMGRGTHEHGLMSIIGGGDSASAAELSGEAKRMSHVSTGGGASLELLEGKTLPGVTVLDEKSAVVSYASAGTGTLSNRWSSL
Sequence of phosphoglycerate mutase (Leishmania major) (Q4Q090 1-553): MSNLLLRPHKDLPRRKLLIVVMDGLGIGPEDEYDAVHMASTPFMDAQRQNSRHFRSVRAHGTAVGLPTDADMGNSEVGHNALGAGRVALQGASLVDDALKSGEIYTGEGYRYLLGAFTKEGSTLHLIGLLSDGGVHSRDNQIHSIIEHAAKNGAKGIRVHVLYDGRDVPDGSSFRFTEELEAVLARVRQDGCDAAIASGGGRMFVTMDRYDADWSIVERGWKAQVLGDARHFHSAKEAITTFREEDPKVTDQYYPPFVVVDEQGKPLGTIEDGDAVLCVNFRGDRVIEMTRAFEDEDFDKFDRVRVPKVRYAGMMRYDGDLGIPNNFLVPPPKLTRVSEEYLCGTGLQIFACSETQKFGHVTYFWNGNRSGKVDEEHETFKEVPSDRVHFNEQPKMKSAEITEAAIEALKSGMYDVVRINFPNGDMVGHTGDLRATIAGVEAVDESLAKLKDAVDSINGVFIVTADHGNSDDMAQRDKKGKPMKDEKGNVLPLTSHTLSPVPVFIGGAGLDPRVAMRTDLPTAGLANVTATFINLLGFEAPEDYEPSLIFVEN
Sequence of Peptidyl-prolyl cis-trans isomerase NIMA-interacting 1 (Homo sapiens) (Q13526 whole entry, looked up): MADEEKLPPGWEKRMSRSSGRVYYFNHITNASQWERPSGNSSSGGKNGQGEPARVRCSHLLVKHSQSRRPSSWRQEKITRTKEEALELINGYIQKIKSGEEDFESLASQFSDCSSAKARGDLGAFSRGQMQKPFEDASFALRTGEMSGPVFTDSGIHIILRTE
Sequence of Galactokinase (Homo sapiens) (P51570 whole entry, looked up): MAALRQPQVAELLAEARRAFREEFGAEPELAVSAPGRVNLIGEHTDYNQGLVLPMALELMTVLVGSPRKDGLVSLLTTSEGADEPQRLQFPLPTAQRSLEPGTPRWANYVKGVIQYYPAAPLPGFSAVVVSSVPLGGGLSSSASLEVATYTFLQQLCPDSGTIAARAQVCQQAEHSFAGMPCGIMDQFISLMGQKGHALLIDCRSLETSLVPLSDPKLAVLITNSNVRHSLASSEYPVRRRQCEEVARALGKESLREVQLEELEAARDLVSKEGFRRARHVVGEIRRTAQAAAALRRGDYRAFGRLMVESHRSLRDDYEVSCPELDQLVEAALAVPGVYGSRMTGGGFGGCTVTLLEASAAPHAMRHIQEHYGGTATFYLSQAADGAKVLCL
Sequence of DNA dC->dU-editing enzyme APOBEC-3G (Homo sapiens) (Q9HC16 whole entry, looked up): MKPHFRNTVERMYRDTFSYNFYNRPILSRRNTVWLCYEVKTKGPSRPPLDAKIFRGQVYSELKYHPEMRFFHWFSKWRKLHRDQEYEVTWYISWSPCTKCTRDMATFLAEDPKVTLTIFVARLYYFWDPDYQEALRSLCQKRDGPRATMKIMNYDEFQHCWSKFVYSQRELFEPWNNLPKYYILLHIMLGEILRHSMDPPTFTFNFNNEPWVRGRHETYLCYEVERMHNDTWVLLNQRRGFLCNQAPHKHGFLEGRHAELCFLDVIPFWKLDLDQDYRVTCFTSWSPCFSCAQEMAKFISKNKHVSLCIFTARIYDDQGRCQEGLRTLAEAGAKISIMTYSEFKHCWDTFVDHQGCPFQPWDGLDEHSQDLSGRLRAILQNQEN

For the compound `CO/N=C(\C(=O)N[C@@H]1C(=O)N2C(C(=O)O)=C(COC(C)=O)CS[C@H]12)c1csc(N)n1`, in experiment [1], the call was inactive. Further, the Potency entry in [2], in experiment [3], in experiment [4] and in experiment [5] was “inactive” throughout.
With `CSc1nc(N)c2ncn([C@@H]3O[C@H](COP(=O)(O)OP(=O)(O)OP(=O)(O)O)[C@@H](O)[C@H]3O)c2n1`, the outcome in experiment [1] was inactive. Moreover, the Potency entry in [6], in [2], in [3], in [4] and in [5] was “inactive” throughout.
Take `C[N+]1(C)CCC(OC(=O)C(c2ccccc2)c2ccccc2)CC1`: in experiment [1], the compound was classed as inactive. Moreover, the Potency result in experiment [7], in experiment [6], in [2], in [3], in experiment [4] and in experiment [5] was “inactive” in each case. For the same compound, in [8], the Potency entry was “inactive”.
For `Cc1ccc(S(=O)(=O)/C=C/C#N)cc1`, in experiment [1], the result was inactive. Also, the Potency entry in experiment [7], in [6], in experiment [2] and in [3] was “inactive” in each case. For the same compound, the Potency in experiment [5] is 10 µM (active).
As for `O=C(CCCCCN1CCN(c2ccccc2-c2ccccc2)CC1)NC1CCCc2ccccc21` (centres undefined), the compound was classed as inactive in experiment [1]. Moreover, the Potency entry in [7], in experiment [6], in [2] and in experiment [3] was “inactive” in each case. For the same compound, the Potency in [4] is 15.8 µM (active); in experiment [5], 20 µM (active).
Take `O=C1NC(O)=NC1(c1ccccc1)c1ccccc1`: the Potency result in experiment [9], in experiment [10], in [6], in experiment [2] and in experiment [3] was “inactive” each time.
Turning to `CC(C)NCC(O)COc1cccc2ccccc12` (centres undefined), the Potency entry in experiment [10], in [7] and in experiment [3] was “inactive” each time.
Take `CC[C@@H](C)[C@H]1O[C@]2(CC[C@@H]1C)C[C@@H]1C[C@@H](C/C=C(\C)[C@@H](O[C@H]3C[C@H](OC)[C@@H](O[C@H]4C[C@H](OC)[C@@H](O)[C@H](C)O4)[C@H](C)O3)[C@@H](C)/C=C/C=C3\CO[C@@H]4[C@H](O)C(C)=C[C@@H](C(=O)O1)[C@]34O)O2`: the Potency entry in experiment [9] is “inactive”.
For `Clc1ccccc1-c1nc(-c2ccncc2)no1`, the Potency entry in [3] is “inactive”.
On to `COc1cc(NC(C)CCCN)c2ncccc2c1` (centres undefined), for which the Potency in experiment [3] was 39.8 µM (active).
On to `Cn1ncc(S(=O)(=O)Cc2ccccc2)c(Br)c1=O`, for which the Potency result in experiment [7], in experiment [6] and in experiment [2] was “inactive” throughout. Besides, in [3], the Potency was 12.6 µM (active).
As for `CC1(C)C[C@@H]1C(=O)N/C(=C\CCCCSC[C@H](N)C(=O)O)C(=O)O`, in experiment [3], the Potency result is “inactive”.
Consider `N#C/C(=C\c1ccc(O)c(O)c1)C(=O)c1ccc(O)c(O)c1`, for which the Potency result in experiment [9], in experiment [3] and in experiment [4] was “inactive” throughout. The Potency in [7] is 1.69 µM (active); in experiment [6], 0.757 µM (active).
As to `N.N.O=C(O)C1(C(=O)O)CCC1.[Pt]`, the Potency result in experiment [9], in experiment [10], in experiment [4] and in experiment [5] was “inactive” each time. Moreover, the Potency in [3] is 28.2 µM (active).
Consider `Nc1ccn([C@@H]2O[C@H](CO)[C@@H](O)[C@@H]2O)c(=O)n1`, for which the Potency result in experiment [10] is “inactive”.
Consider `NC(=O)C(c1ccccc1)(c1ccccc1)[C@@H]1CCN(CCc2ccc3c(c2)CCO3)C1`, for which the Potency result in experiment [3] is “inactive”.
`O=C(O)Cc1ccc(-c2ccccc2)cc1`: in [3], the Potency entry was “inactive”.
With `C=C/C(C)=C/[C@@]1(C)SC(=O)C(C)=C1O`, the Potency result in experiment [9] and in experiment [10] was “inactive” each time.
Regarding `O=c1[nH]c2ccccc2n1CCCN1CCN(C(c2ccccc2)c2ccccc2)CC1`, the Potency entry in experiment [9] and in [10] was “inactive” throughout.
In the case of `Cc1c(N)c(=O)n(-c2ccccc2)n1C`, in experiment [3], the Potency result is “inactive”.
On to `CSc1ccccc1N1CCN(CCCCCC(=O)NC2CCCc3ccccc32)CC1` (centres undefined), for which the Potency result in [7], in experiment [6], in experiment [2] and in [3] was “inactive” in each case. Besides, the Potency in experiment [5] was 22.4 µM (active).
Take `CO/N=C(\C(=O)N[C@@H]1C(=O)N2C(C(=O)O)=C(COC(C)=O)CS[C@H]12)c1csc(N)n1` (stereo in doubt): the Potency result in experiment [9] and in [10] was “inactive” in each case.
In the case of `O=C(O)c1cc(O)c(O)c(O)c1`, the Potency entry in experiment [3] was “inactive”.
For `CN[C@H](CC(C)C)C(=O)N[C@H]1C(=O)N[C@@H](CC(N)=O)C(=O)N[C@H]2C(=O)N[C@H]3C(=O)N[C@H](C(=O)N[C@H](C(=O)O)c4cc(O)cc(O)c4-c4cc3ccc4O)[C@H](O)c3ccc(c(Cl)c3)Oc3cc2cc(c3O[C@@H]2O[C@H](CO)[C@@H](O)[C@H](O)[C@H]2O[C@H]2C[C@](C)(N)[C@H](O)[C@H](C)O2)Oc2ccc(cc2Cl)[C@H]1O`, the Potency entry in [9] and in [10] was “inactive” throughout.
For `COc1cc(/C=C/C(=O)N2CCN(CC(=O)N3CCCC3)CC2)cc(OC)c1OC`, the Potency entry in experiment [3] was “inactive”.
Take `O=C(O)[C@H](CC(=O)N1C[C@H]2CCCC[C@H]2C1)Cc1ccccc1`: the Potency entry in [3] is “inactive”.
With `N.N.N.N.N.N.N.N.N.N.N.N.N.N.O.O.[Ru+4].[Ru+5].[Ru+5]`, the compound was called inactive in [1]. Besides, the Potency in experiment [4] was 28.2 µM (active).
For `Cc1cc2c(cc1Cl)N(C(=O)Nc1ccc(Oc3cccnc3C)nc1)CC2`, the Potency result in experiment [7], in experiment [6] and in [2] was “inactive” each time. Further, the Potency in experiment [3] is 44.7 µM (active); in experiment [5], 17.8 µM (active).
Consider `Nc1ccc(C(=O)O)c(O)c1`, for which the Potency entry in experiment [3] was “inactive”.
Turning to `Cc1ccc(O)c(-n2nc3ccccc3n2)c1`, in [3], the Potency entry is “inactive”.
With `COc1cc(/C=C/C(=O)CC(=O)/C=C/c2ccc(O)c(OC)c2)ccc1O`, the Potency in experiment [3] is 12.6 µM (active).
Turning to `[O-][n+]1ccccc1SSc1cccc[n+]1[O-]`, the Potency result in [3] was “inactive”.
On to `CC(C)(C)NCC(O)COc1nsnc1N1CCOCC1` (centres undefined), for which the Potency entry in experiment [9] and in experiment [10] was “inactive” throughout.
Consider `Cc1c(Nc2ncccc2C(=O)O)cccc1C(F)(F)F`, for which the Potency result in [3] was “inactive”.
`CCOc1ccc2nc(S(N)(=O)=O)sc2c1`: the Potency result in experiment [3] is “inactive”.
Same read-out and setting: with `Cc1ccc(C(=O)c2ccc(CC(=O)O)n2C)cc1` the entry was “inactive”; with `C=CCN1C(=O)C(CC(C)C)NC1=S` (centres undefined), “inactive”.
The same measure, in the same setting: with `c1ccc2sc(SSc3nc4ccccc4s3)nc2c1` the entry was “inactive”; with `c1ccc2sc(SN3CCOCC3)nc2c1`, “inactive”; with `Nc1c(CC(=O)O)cccc1C(=O)c1ccc(Br)cc1`, “inactive”.
In the case of `CC(C(=O)O)c1ccc2c(c1)[nH]c1ccc(Cl)cc12` (centres undefined), the Potency entry in [3] was “inactive”.
